This passage reports Potency and outcome results from PubChem BioAssay (Tox21).

SMILES strings stand for the structures. Records with an inconclusive call do not appear. The source made the active and inactive calls. Unless noted, the call rests on the fitted dose curve; in most records, active means well fitted curve in the direction sought with a large enough effect in the repeat runs; inconclusive means weak or mixed curves; inactive means no such curve, though single readings can be large; an effect the other way counts as inactive or inconclusive.

Test [1] can be described thus: qHTS assay to identify aromatase inhibitors - cell viability counter screen (AID 743084).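 Further: cells stimulated with testosterone during compound exposure; nearly all actives have a fitted effect of over 55% in size.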 Further: potency means the concentration at half of the fitted maximal effect. Particulars: MCF-7 aro ERE viability, CellTiter-Fluor, 24 h; series mostly up to 70.3 µM.
The nature of test [2]: qHTS assay to identify small molecule that activate the aryl hydrocarbon receptor (AhR) signaling pathway - cell viability counter screen (AID 743086).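 Further: HepG2 liver cells carrying the AhR DRE luciferase reporter; nearly all actives have a fitted effect of over 45% in size.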 Particulars: HepG2-AhR-luc viability, CellTiter-Fluor, 24 h; series mostly up to 70.3 µM. In short, it runs like this:
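HepG2-AhR-luc (HG2L7.5c1) cells, 4000/well, treated 24 h at 37 C with compound; viability measured as CellTiter-Fluor fluorescence after 30 min in the same wells as the luciferase read.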
A general note: In qHTS, concentration-response curves come from the screen itself.

Test [3] deals with Peroxisome proliferator-activated receptor gamma (Homo sapiens) (UniProt P37231). The test is described as follows: qHTS assay to identify small molecule agonists of the peroxisome proliferator-activated receptor gamma (PPARg) signaling pathway (AID 743094; active means well fitted activation curve with a large enough effect in the signal ratio in the repeat runs, not every such curve was filed as active; the % refers to the signal ratio). The note with it: HEK293H PPARg-UAS-bla, beta-lactamase FRET ratio, 17 h; series mostly up to 57 µM. In short, it runs like this:
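Agonism was assessed in a beta-lactamase reporter system, HEK293H cells with a stably integrated UAS-bla construct under PPARg control; the 17 h treatment at 37C preceded a 1 h room-temperature FRET substrate read.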

Test [4] shares this target. The test is described as follows: qHTS assay to identify small molecule antagonists of the peroxisome proliferator-activated receptor gamma (PPARg) signaling pathway (AID 743191; calls by dose curve; further: nearly all actives have a fitted effect of over 30% in size). The note with it: HEK293H PPARg-UAS-bla, beta-lactamase ratio, antagonist, 17 h; series mostly up to 62.6 µM. In short, it runs like this: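 GeneBLAzer PPARg UAS-bla HEK293H cells, 5 h post-plating, exposed to compounds 17 h at 37C. LiveBLAzer B/G FRET substrate added for 1 h at room temperature; beta-lactamase reporter read by fluorescence intensity.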

A short description of test [5]: qHTS assay to identify small molecule antagonists of the peroxisome proliferator-activated receptor gamma (PPARg) signaling pathway - cell viability counter screen (AID 743194). Further: nearly all actives have a fitted effect of over 55% in size. Further: potency means the concentration at half of the fitted maximal effect. Particulars: PPARg-bla HEK293H viability, CellTiter-Glo luminescence, 17 h, co-treated with 50 nM rosiglitazone; series mostly up to 62.6 µM. In short, it runs like this: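 Cytotoxicity counter screen in PPARg-bla HEK293H cells, same wells as reporter assay. Compounds plus 50 nM rosiglitazone (final) for 17 h at 37 C, then viability read by CellTiter-Glo luminescence.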

A short description of test [6]: qHTS assay for small molecule agonists of the antioxidant response element (ARE) signaling pathway (AID 743202; active means well fitted activation curve with a large enough effect in the signal ratio in the repeat runs, not every such curve was filed as active; the % refers to the signal ratio; further: potency means the concentration at half of the fitted maximal effect). Particulars: HepG2 ARE-bla reporter, beta-lactamase FRET, 16 h; series mostly up to 73.3 µM. In short, it runs like this: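 HepG2 ARE-bla cells; 16 h treatment at 37 C; FRET-based beta-lactamase fluorescence read after 2 h substrate incubation at room temperature.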

Test [7] in a line: qHTS assay for small molecule agonists of the antioxidant response element (ARE) signaling pathway - cell viability counter screen (AID 743203; calls by dose curve; further: nearly all actives have a fitted effect of over 55% in size). The note with it: ARE-bla HepG2 viability, CellTiter-Glo luminescence, 16 h; series mostly up to 73.3 µM. In short, it runs like this: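 ATP content via CellTiter-Glo luminescence served as the viability measure. Cells: ARE-bla HepG2, 2,000 per well. Exposure: 16 hrs, 37C/5% CO2.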

Test [8] can be described thus: qHTS assay for small molecule activators of the heat shock response signaling pathway - cell viability counter screen (AID 743209). Further: nearly all actives have a fitted effect of over 50% in size. Further: potency means the concentration at half of the fitted maximal effect. The note with it: HSE-bla HeLa viability, CellTiter-Glo luminescence, 5 h; series mostly up to 62.6 µM. In short, it runs like this: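 Compounds dissolved in DMSO were added to overnight-plated HSE-bla HeLa cells and left 5 h at 37 C. Cell viability was quantified by luminescence using CellTiter-Glo.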

A short description of test [9]: qHTS assay for small molecule activators of the heat shock response signaling pathway (AID 743210; active means well fitted activation curve with a large enough effect in the signal ratio in the repeat runs, with a control signal flat, not every such curve was filed as active; the % refers to the signal ratio;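 further: HeLa cells with beta-lactamase reporter driven by heat shock elements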). The note with it: HeLa HSE-bla reporter, beta-lactamase ratio, 5 h; series mostly up to 62.6 µM. In short, it runs like this:
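Following overnight attachment, HSE-bla HeLa cells received test compounds for 5 h at 37 C; beta-lactamase activity was then detected via FRET substrate fluorescence.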

In test [10] the target is Aryl hydrocarbon receptor (Homo sapiens) (UniProt P35869). As to the kind of experiment: qHTS assay to identify small molecule that activate the aryl hydrocarbon receptor (AhR) signaling pathway (AID 743085). Further: nearly all actives have a fitted effect of over 15% in size. Further: potency means the concentration at half of the fitted maximal effect.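 On activation: HG2L7.5c1 human HepG2 liver cells with stably integrated DRE-driven firefly reporter.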 Particulars: HepG2 AhR-luc (HG2L7.5c1), luciferase, 24 h; series mostly up to 70.3 µM. In short, it runs like this:
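Reporter assay in engineered HepG2 line HG2L7.5c1, whose plasmid carries twenty dioxin responsive elements upstream of firefly luciferase. Treatment lasted 24 h at 37C; ONE-Glo luminescence gauged induction.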

Aryl hydrocarbon receptor (Homo sapiens), sequence (P35869 whole entry, looked up): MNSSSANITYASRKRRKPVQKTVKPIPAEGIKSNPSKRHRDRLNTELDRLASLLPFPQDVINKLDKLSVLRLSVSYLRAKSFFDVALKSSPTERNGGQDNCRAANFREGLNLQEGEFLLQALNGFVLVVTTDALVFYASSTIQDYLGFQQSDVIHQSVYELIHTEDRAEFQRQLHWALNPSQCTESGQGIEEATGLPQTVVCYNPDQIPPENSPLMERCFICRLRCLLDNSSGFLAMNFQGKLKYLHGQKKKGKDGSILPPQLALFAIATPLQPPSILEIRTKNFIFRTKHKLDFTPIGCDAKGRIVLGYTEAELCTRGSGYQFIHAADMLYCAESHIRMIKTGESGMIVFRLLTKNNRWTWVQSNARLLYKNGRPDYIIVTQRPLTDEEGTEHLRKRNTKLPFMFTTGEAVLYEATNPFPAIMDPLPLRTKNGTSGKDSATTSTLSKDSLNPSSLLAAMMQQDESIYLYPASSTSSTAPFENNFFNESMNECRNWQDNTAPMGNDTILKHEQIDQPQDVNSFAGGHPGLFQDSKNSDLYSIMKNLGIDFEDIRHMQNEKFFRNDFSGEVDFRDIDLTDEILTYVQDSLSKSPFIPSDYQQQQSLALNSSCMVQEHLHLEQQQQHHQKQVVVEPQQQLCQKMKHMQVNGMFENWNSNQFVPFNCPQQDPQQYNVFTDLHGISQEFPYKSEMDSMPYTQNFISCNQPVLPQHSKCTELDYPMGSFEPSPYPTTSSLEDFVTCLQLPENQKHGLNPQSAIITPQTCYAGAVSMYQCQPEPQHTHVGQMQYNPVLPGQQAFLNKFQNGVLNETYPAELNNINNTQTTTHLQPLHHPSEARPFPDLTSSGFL
Peroxisome proliferator-activated receptor gamma (Homo sapiens), sequence (P37231 whole entry, looked up): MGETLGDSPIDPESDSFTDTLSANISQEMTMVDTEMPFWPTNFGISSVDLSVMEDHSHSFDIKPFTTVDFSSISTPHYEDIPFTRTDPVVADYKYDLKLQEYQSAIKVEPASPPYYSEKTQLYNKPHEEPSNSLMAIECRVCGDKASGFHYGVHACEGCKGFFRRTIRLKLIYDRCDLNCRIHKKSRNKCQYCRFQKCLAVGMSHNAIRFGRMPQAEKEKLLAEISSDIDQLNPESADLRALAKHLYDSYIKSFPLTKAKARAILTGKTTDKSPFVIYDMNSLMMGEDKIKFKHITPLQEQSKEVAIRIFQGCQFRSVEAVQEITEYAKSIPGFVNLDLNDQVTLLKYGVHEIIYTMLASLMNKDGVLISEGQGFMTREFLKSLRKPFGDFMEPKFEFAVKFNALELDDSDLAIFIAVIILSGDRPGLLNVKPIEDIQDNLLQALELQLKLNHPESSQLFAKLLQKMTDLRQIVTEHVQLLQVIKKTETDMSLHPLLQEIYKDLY

For the compound `CCCCOC(O)CC` (configuration not stated), the Potency entry in test [1], in test [2], in [3], in test [4], in [5] and in [6] was “inactive” in each case. The Potency result in [7] and in [8] was “inactive” each time. In addition, in [9], the result was inactive.

For `CCCCCCCCCCCCCCCCCBr`, the Potency result in test [1], in test [2], in test [3], in test [4], in test [5] and in test [6] was “inactive” throughout. For the same compound, the Potency result in [7] and in [8] was “inactive” throughout.

On to `Cc1cccc(Oc2ccccc2)c1`, for which the Potency result in [1], in [2], in [3], in test [4], in [5] and in [6] was “inactive” throughout. Moreover, the Potency entry in [7] and in [8] was “inactive” throughout. Further, in test [9], the outcome was inactive.

With `NCCCOCCOCCOCCCN`, the Potency entry in test [1], in [2], in test [3], in test [4], in test [5] and in [7] was “inactive” throughout. In addition, the Potency result in test [8] is “inactive”. For the same compound, the outcome in [9] was inactive.

Take `CCCCCCCCN(C)C`: the Potency result in [1], in [2], in [3], in [4], in [6] and in [8] was “inactive” throughout.

In the case of `CC(C(=O)O)c1ccc(-c2ccccc2)c(F)c1` (configuration not stated), the Potency result in [1], in test [10], in test [2], in [7] and in test [8] was “inactive” in each case. In addition, in [9], the result was inactive.

In the case of `Cc1ncsc1CCO`, the Potency result in [1], in [10], in test [2], in test [6], in test [7] and in [8] was “inactive” in each case. Besides, the outcome in test [9] was inactive.

For `COCCCCCCCCOCCC[Si](C)(O[Si](C)(C)C)O[Si](C)(C)C`, the Potency in test [1] was 30.6 µM (active); in test [8], 38.9 µM (active). Also, the Potency entry in test [10] and in [3] was “inactive” each time.

On to `COc1ccc(OC)c(OC)c1`, for which the Potency result in [1], in test [2], in test [3], in test [4], in test [5] and in [7] was “inactive” each time. In [8], the Potency result was “inactive”.

Regarding `CN1CCN(C2=Nc3cc(Cl)ccc3Nc3ccccc32)CC1`, the Potency result in test [1], in test [10], in test [5], in test [7] and in test [8] was “inactive” each time. Also, the result in test [9] was inactive.

With `CCOc1cc(OCC)c(C(=O)CCC(=O)O)cc1OCC`, the Potency result in [1], in test [10], in test [2], in test [7] and in test [8] was “inactive” throughout. Besides, the result in test [9] was inactive.

With `CCCOc1ccc2nc(NC(=O)OC)[nH]c2c1`, the Potency entry in [1], in [2], in test [3], in test [4], in [5] and in test [7] was “inactive” throughout. Further, the Potency result in test [8] was “inactive”. Also, the result in test [9] was inactive.

Take `O=C(O)Cc1sc(-c2ccccc2)nc1-c1ccc(Cl)cc1`: the Potency result in [1], in [2], in test [6] and in test [8] was “inactive” throughout. Moreover, the Potency in test [10] is 10.6 µM (active). Besides, the outcome in [9] was inactive.

As for `CCN(CC)CCOC(=O)C1(c2ccccc2)CCCC1`, the Potency result in test [1], in [2], in test [3], in test [4], in test [6] and in test [7] was “inactive” throughout. The Potency result in [8] was “inactive”. For the same compound, the result in test [9] was inactive.

Turning to `CCCCCCCCCCCCC(=O)O`, the Potency result in [1], in [10], in test [2], in [5] and in test [7] was “inactive” in each case.

`CCCCCc1ccc(N)cc1`: the Potency entry in test [1], in test [10], in test [2], in [5] and in [8] was “inactive” throughout. In addition, the result in [9] was inactive.

Regarding `Cc1cc(CC(=O)O)c(C)n1-c1ccc(Cl)cc1`, the Potency result in test [1], in test [10], in test [2], in test [5], in test [7] and in [8] was “inactive” throughout. Also, the outcome in test [9] was inactive.

Turning to `Cc1cccc(C(C)(C)C)c1O`, the Potency result in test [1], in test [2], in test [3], in test [4], in test [5] and in test [6] was “inactive” each time. Moreover, the Potency entry in [7] and in test [8] was “inactive” each time. Further, the result in [9] was inactive.

Take `Nc1nc(CC(=O)O)cs1`: the Potency entry in test [1], in [2], in test [3], in test [4], in test [5] and in test [6] was “inactive” each time. Besides, the Potency entry in test [7] and in test [8] was “inactive” in each case. Besides, the result in test [9] was inactive.

Consider `Oc1ccc(C(O)CNCCCCCCNCC(O)c2ccc(O)c(O)c2)cc1O` (configuration not stated), for which the Potency in test [1] is 21.1 µM (active). The Potency entry in test [10], in [4], in test [5], in test [7] and in [8] was “inactive” throughout.

In the case of `CC(C)NCC(O)COc1ccc(CC(N)=O)cc1` (configuration not stated), the Potency result in test [1], in test [2], in test [3], in test [4], in [5] and in test [6] was “inactive” each time. In addition, the Potency entry in [7] and in [8] was “inactive” each time. The outcome in [9] was inactive.

With `CCCCC(CC)COCCCN` (configuration not stated), the Potency entry in test [1], in test [10], in [2], in test [6], in test [7] and in test [8] was “inactive” each time.

As to `CN1CCC(=C2c3ccccc3CCc3sccc32)CC1`, the Potency result in test [1], in test [10], in test [3], in test [7] and in test [8] was “inactive” in each case.

As to `Cc1ccc(C(=O)C(C)CN2CCCCC2)cc1` (configuration not stated), the Potency entry in [1], in [2], in test [3], in [5], in test [7] and in test [8] was “inactive” throughout. Moreover, the Potency in [6] is 23.7 µM (active). For the same compound, in test [9], the result was inactive.

`CCN(CC)CCOc1ccc2c(c1)C(=O)c1cc(OCCN(CC)CC)ccc1-2`: the Potency entry in test [1], in [10], in test [3], in [4] and in test [8] was “inactive” throughout. The Potency in [5] was 29.8 µM (active). In [9], the result was inactive.

For `CCCCCC(CO)CCC` (configuration not stated), the Potency result in test [1], in [2], in test [3], in test [5], in test [6] and in [7] was “inactive” throughout. Besides, in [8], the Potency result was “inactive”.
